Screening results from PubChem.
PD-1 reversal = activators reversing PD-1 mediated T-cell inhibition. activation, % (test concentration not listed). AID 2316. 29,000 tested, under 10 active. primary human CD4 T cells, PD-L1 beads, CellTiter-Glo 96 h; call rule not given here;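 note: 0% = median vehicle wells and 100% = positive control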
STK33 kin inh = inhibitors of human STK33 kinase. Q9BYT3. ADP-Glo luminescence, MBP substrate. inhibition, % at 12.5 µM. 27,000 tested, 0.44% active. AID 2322; in the data active = inhibition above about 20%; inconclusive = no clear call, values can overlap the other calls
Target sequence (Q9BYT3 whole entry, looked up): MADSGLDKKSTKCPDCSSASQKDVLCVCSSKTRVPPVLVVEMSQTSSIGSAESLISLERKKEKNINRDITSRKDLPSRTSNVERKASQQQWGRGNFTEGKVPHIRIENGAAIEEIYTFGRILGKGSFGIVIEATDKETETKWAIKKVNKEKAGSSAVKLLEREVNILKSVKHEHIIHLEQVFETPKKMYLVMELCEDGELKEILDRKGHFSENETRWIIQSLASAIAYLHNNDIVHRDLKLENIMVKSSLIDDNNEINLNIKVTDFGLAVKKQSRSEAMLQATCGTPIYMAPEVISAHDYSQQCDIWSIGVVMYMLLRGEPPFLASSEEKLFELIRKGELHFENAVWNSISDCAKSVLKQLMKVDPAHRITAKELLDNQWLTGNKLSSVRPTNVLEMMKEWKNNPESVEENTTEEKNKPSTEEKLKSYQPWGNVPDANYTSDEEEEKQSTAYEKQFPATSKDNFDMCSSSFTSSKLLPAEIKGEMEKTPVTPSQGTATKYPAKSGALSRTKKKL
NOMO-1 viab = STK33 inhibitor candidate reducing NOMO-1 cell viability; NOMO-1 AML viability, CellTiter-Glo luminescence, 72 h; inhibition, % (test concentration not listed); 37,000 tested, 7.5% active; AID 2330; in the data active = inhibition above about 80%; inconclusive = no clear call, values can overlap the other calls
* = called active by the depositor; ? = inconclusive; · = no result shown. The sample as a whole holds a higher share of hits than the screen did.

SMILES	PD-1 reversal	STK33 kin inh	NOMO-1 viab
Cc1ccc(S(=O)(=O)Nc2ccc3c(c2)C(=O)N([C@H](C)CO)C[C@H](C)[C@@H](CN(C)Cc2ccc(C(F)(F)F)cc2)OCCCC[C@@H](C)O3)cc1	·	2.4	112.1*
CCCN(CCC)S(=O)(=O)c1ccc(C(=O)NN)cc1	-0.8	·	33.5
CC1CC(O)CC(C)(C)C1(O)/C=C/C(CO)O[C@@H]1O[C@H](CO)[C@@H](O)[C@H](O)[C@H]1O (stereo partly drawn)	-1.1	-3.8	15.4
COc1ccc(CCNC(=S)NC2CC2)cc1OC	1.2	·	10.5
O=C1C(=O)N(CCCN2CCOCC2)C(c2cccnc2)C1C(=O)c1cc2ccccc2o1 (stereo not drawn)	0.5	-0.4	-10.4
COc1ccc2c(c1OC)C(=O)N1c3ccccc3N=C(c3ccc(Br)cc3)CC21 (stereo not drawn)	-1.5	·	34.1
Cc1oc2c(c1C(=O)NCCC(C)C)C(=O)c1ccccc1C2=O	-4.8	·	140.4*
COc1ccc(CN(C)C[C@H]2Oc3ccc(NC(=O)Nc4ccc(OC)cc4)cc3C(=O)N([C@@H](C)CO)C[C@H]2C)cc1	0.5	1.7	29.3
C[C@@H]1CCCCO[C@H](CN(C)C(=O)Nc2cccc3ccccc23)[C@@H](C)CN([C@H](C)CO)C(=O)c2cc(NS(=O)(=O)c3ccccc3)ccc2O1	0.0	-0.7	41.4
COc1ccc(S(=O)(=O)Nc2ccc(Br)c3cccnc23)c([N+](=O)[O-])c1	-8.5	-2.2	127.9*
COc1ccc(Sc2ccccc2COC(C)=O)c(C(=O)O)c1	3.3	·	4.4
Cc1ccc(Nc2ccc3noc4c3c2C(=O)c2ccccc2-4)cc1	-2.5	·	126.7*
COC(=O)CCN(C(=O)c1ccc(OC(C)=O)cc1)c1ccccn1	·	1.4	103.7*
C[C@@H]1CN([C@@H](C)CO)C(=O)c2cccc(NC(=O)NC3CCCCC3)c2O[C@@H]1CN(C)Cc1ccc(Oc2ccccc2)cc1	-5.5	·	85.4*
O=C(CSc1nnnn1-c1ccccc1)N1c2ccccc2CCc2ccccc21	0.7	·	55.3
Cc1ccnc(SCC(=O)c2cccc([N+](=O)[O-])c2)n1	·	-1.0	-5.1
COC(=O)C1=CO[C@@H](O[C@@H]2O[C@H](CO)[C@@H](O)[C@H](O)[C@H]2O)[C@H]([C@H](C)OC(C)=O)[C@@H]1CC(=O)O	4.9	0.2	-5.8
C[C@H](CO)N1C[C@H](C)[C@H](CN(C)Cc2ccc(C(=O)Nc3ccccc3N)cc2)Oc2ccc(NC(=O)Cc3cn(C)c4ccccc34)cc2CC1=O	-5.1	·	127.0*
C[C@@H]1CN([C@H](C)CO)C(=O)c2cccc(NC(=O)C3CCCCC3)c2O[C@@H]1CN(C)Cc1ccc(C(F)(F)F)cc1	-1.8	·	47.0
O=C(CCCOc1ccc(Cl)cc1Cl)Nc1ccc2c(c1)OCCO2	-0.4	·	9.5
Cc1c(Br)c([N+](=O)[O-])nn1CC(=O)Nc1ccc(C#N)cc1	1.0	-2.2	52.0
C[C@@H]1CN([C@@H](C)CO)C(=O)c2cc(NS(=O)(=O)c3ccc(F)cc3)ccc2O[C@H]1CN(C)Cc1ccc(Cl)c(Cl)c1	-2.1	·	?
C=C1C(=O)O[C@H]2C1CC[C@@](C)(O)[C@@H]1C[C@H](O)C(=C)[C@@H]12 (stereo partly drawn)	·	-7.2	·
Nc1nc(N2CCOCC2)ncc1S(=O)(=O)c1ccc(Cl)cc1	0.2	·	-0.1
CC(C)(C)c1ccc(OCC(=O)Nc2ccc(C(=O)Nc3ccccc3C(=O)O)cc2)cc1	1.8	1.9	-3.0
SMILES	PD-1 reversal	STK33 kin inh	NOMO-1 viab
CCCn1nnc(NC(=O)COc2ccc(Cl)c(C)c2)n1	-0.5	2.4	-3.1
C=C(C(=O)O[C@H]1C/C=C(/C)C[C@H](O)[C@H]2[C@H](C)C(=O)O[C@@H]2/C=C\1C)[C@@H]1CCC(=C)[C@@H]2C[C@H](O[C@@H]3O[C@H](CO)[C@@H](O)[C@H](O)[C@H]3O)C(=C)[C@@H]2C1	-2.2	-3.4	118.4*
C[C@@H]1CN([C@H](C)CO)C(=O)Cc2cc(NC(=O)Nc3ccc(C(F)(F)F)cc3)ccc2O[C@@H]1CN(C)S(=O)(=O)c1ccc(Cl)cc1	0.1	-2.7	15.5
C[C@@H]1CCCCO[C@H](CN(C)Cc2ccc(Cl)c(Cl)c2)[C@@H](C)CN([C@H](C)CO)C(=O)c2cc(NC(=O)Nc3ccccc3)ccc2O1	-3.8	3.4	?
C/C=C/C/C=C/CCC(=O)[C@H]1O[C@H]1C(N)=O	·	-1.1	113.9*
N#C/C(N=Cc1cccs1)=C(\C#N)NCc1ccccc1Sc1ccc(Cl)cc1	0.3	·	52.5
C[C@@H]1CN([C@@H](C)CO)C(=O)Cc2cc(N(C)C)ccc2O[C@@H]1CN(C)Cc1ccc(C(=O)Nc2ccccc2N)cc1	-3.1	·	140.2*
N#CC(=C1SCCCS1)S(=O)(=O)c1cccs1	1.3	·	23.0
CC1CC(=O)C2=C(C1)C(Cl)C(O)C1(O)C2C(=O)c2cccc(O)c2C1O (stereo not drawn)	-0.4	-0.8	101.3*
N#C/C(=C\c1ccncc1)c1ccc(NC(N)=O)cc1	-0.1	·	20.5
C[C@H]1CN([C@@H](C)CO)C(=O)c2cc(NC(=O)Cc3ccccc3)ccc2O[C@H]1CN(C)Cc1ccccc1	2.0	-0.5	24.0
CC(=O)Nc1ccc(NC(=O)CSc2nnc(-c3ccncc3)n2-c2ccc(Cl)cc2)cc1	2.8	0.7	-35.9
C[C@@H]1CN([C@@H](C)CO)C(=O)c2cc(NC(=O)Nc3ccc(F)cc3)ccc2O[C@H]1CN(C)Cc1ccc2c(c1)OCO2	0.6	·	36.5
CCN1C(=O)c2cccc3c(S(=O)(=O)Nc4ccccc4)ccc1c23	-1.1	·	104.8*
C[C@@H]1CN([C@@H](C)CO)C(=O)c2cccc(NC(=O)Nc3ccc(F)cc3)c2O[C@H]1CN(C)Cc1ccc(C(=O)Nc2ccccc2N)cc1	-6.0	·	125.1*
C[C@H](CO)N1C[C@H](C)[C@@H](CN(C)Cc2ccc(C(=O)Nc3ccccc3N)cc2)Oc2c(NC(=O)c3cnccn3)cccc2C1=O	-2.1	·	118.1*
O=C(CSc1nc2ccccc2[nH]1)Nc1ccc(Br)cc1Cl	·	-0.1	54.7
CCOC(=O)c1c(NC(=O)C2CC(c3cccc(Br)c3)=NO2)sc(C)c1C (stereo not drawn)	0.8	9.2	0.8
C[C@@H]1CCCCO[C@@H](CN(C)C)[C@@H](C)CN([C@H](C)CO)C(=O)c2cc(NC(=O)c3ccccc3)ccc2O1	·	·	122.6*
